Source: PubChem BioAssay AID1117292 (Broad Institute, 2014)
Entries with a potency or affinity are not part of this list. Records with an inconclusive call do not appear. Activity calls are given as the source filed them.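 How the source made its calls: active means compound whose fitted half-maximal dose for signal loss lies within twice the top dose in every replicate test; inconclusive means tests disagree, or flat partial signal loss or poor fit; inactive means every test inactive, flat, rising or too weak.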

The compounds below were run against Endoplasmic reticulum aminopeptidase 1 (Homo sapiens) (UniProt Q9NZ08) (assay: ERAP1 enzyme inhibitors, dose response, biochemical, fluorescence plate reader, dry powder (AID 1117292)). Details: purified ERAP1, Leu-AMC fluorescence, 60 min; series mostly up to 50 µM.
Chain of Endoplasmic reticulum aminopeptidase 1 (Homo sapiens) (Q9NZ08 whole entry, looked up): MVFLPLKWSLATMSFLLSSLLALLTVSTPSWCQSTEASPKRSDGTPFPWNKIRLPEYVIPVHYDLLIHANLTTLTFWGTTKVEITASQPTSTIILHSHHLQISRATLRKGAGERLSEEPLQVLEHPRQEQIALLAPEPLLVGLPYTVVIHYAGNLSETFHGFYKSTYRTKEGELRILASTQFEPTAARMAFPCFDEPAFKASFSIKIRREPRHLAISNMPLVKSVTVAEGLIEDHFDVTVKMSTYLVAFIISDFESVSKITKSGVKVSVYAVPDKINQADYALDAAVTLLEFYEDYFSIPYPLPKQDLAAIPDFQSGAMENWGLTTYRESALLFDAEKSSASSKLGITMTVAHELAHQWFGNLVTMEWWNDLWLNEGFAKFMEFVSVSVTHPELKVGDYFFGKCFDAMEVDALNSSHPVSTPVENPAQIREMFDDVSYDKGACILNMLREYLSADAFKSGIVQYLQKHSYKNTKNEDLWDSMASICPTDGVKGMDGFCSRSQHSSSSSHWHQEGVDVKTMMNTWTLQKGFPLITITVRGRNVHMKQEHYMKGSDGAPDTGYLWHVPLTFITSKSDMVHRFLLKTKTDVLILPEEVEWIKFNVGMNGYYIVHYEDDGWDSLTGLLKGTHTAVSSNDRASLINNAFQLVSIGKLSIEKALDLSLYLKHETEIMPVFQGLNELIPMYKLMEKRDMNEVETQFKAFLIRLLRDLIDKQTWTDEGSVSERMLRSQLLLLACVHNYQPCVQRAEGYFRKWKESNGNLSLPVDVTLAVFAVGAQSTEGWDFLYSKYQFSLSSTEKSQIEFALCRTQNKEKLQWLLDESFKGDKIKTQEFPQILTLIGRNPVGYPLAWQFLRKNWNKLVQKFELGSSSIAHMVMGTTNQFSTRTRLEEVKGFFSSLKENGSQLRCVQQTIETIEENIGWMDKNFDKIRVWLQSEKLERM

outcome, inactive:
CC(=O)N1CCN(C(=O)C2(NC(=O)NC(C)(C)C)CCCCC2)CC1
O=[N+]([O-])c1ccc(S(=O)(=O)Nc2cc(C(F)(F)F)ccc2N2CCCCC2)c([N+](=O)[O-])c1
CC(=O)N1CCN(C(=O)C2(NC(=O)Nc3ccc(F)cc3)CCCCC2)CC1
O=S(=O)(Nc1cc(C(F)(F)F)ccc1N1CCCCC1)c1ccc(C(F)(F)F)cc1
CC(=O)N1CCN(C(=O)C2(NC(=O)Nc3cccc(C(F)(F)F)c3)CCCCC2)CC1
COc1ccc(C(=O)Nc2cc(C(F)(F)F)ccc2N2CCCCC2)cc1S(=O)(=O)O
O=S(=O)(Nc1cc(C(F)(F)F)ccc1N1CCCCC1)c1ccc(-c2ccccc2)cc1
COc1ccc(C(=O)O)cc1S(=O)(=O)Nc1cc(C(F)(F)F)ccc1N1CCOCC1
CC(=O)N1CCN(C(=O)CNC(=O)Nc2ccc(C)cc2)CC1
CC(=O)N1CCN(C(=O)C2CCCN2C(=O)Nc2ccc(C)cc2)CC1 (configuration not stated)
Cc1ccccc1S(=O)(=O)Nc1cc(C(F)(F)F)ccc1N1CCCCC1
CC(=O)N1CCN(C(=O)C2(NC(=O)NCCc3ccccc3)CCCCC2)CC1
CC(=O)N1CCN(C(=O)C2(NC(=O)Nc3ccc(C)cc3)CC2)CC1
N#Cc1ccc(S(=O)(=O)Nc2cc(C(F)(F)F)ccc2N2CCCCC2)cc1
O=S(=O)(Nc1cc(C(F)(F)F)ccc1N1CCCCC1)c1ccccc1
CC(=O)N1CCN(C(=O)C2(NC(=O)Nc3ccccc3)CCCC2)CC1
CC(=O)N1CCN(C(=O)C2(NC(=O)Nc3ccc(C(C)C)cc3)CCCCC2)CC1
COc1cccc(NC(=O)NC2(C(=O)N3CCN(C(C)=O)CC3)CCCCC2)c1
Cc1ccc(NC(=O)NC2(C(=O)N3CCNCC3)CCCCC2)cc1
COc1ccc(C(=O)Nc2ccccc2N2CCCCC2)cc1S(=O)(=O)O
COc1ccc(C(=O)Nc2cc(F)ccc2N2CCCCC2)cc1S(=O)(=O)O
Cc1ccc(NC(=O)NC2(C(=O)N3CCN(c4ccccc4)CC3)CCCCC2)cc1
